High-throughput results from PubChem.
HSF-1 act = increases HSF-1 driven luciferase reporter signal | NIH3T3-HGL HSF-1 luciferase reporter, MG132, 8 h; 100% = twice DMSO control signal | activation, % at 9 µM | 300,000 compounds, 1.7% hits;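 active = mean replicate activation of at least 50% with a set share of replicates each reaching 50%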;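 note: 0% = median of the neutral control wells and 100% = twice that signal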
Vif imaging = HIV Vif inhibition. inhibition, % at 7.49 µM. 340,000 compounds, 0.35% hits. HEK293T cells, Vif self-association by quenched fluorescence, imaging, 24 h. AID 602346; in the data active = inhibition above about 50%, passing the limit was not always enough
esBAF inh = blocks esBAF chromatin remodeling in mouse ES cells; reporter increase, % at 12.5 µM; 350,000 compounds, 2% hits; Bmi1-luciferase knock-in reporter, 24 h; 100% = twice the neutral-well signal; in the data active = activation above about 40%;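 note: 0% = median of the plate's neutral control wells and 100% = double that signal; a rise in the Bmi1 reporter signal indicates esBAF inhibition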
HSF1 inhib = HSF1 inhibition | NIH3T3-HGL HSE-luciferase, MG132-induced, luminescence 8 h; hits give low values | AID 2098 | activity change, negative = inhibition, % at 7.5 µM (by protocol) | 300,000 compounds, 0.77% hits;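 active = more than half of replicate wells show activity change below -50%, luminescence cut by over half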;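 note: luciferase reports HSF-1 transcriptional activity via heat shock element; 0% = median of DMSO wells and -100% = zero luminescence signal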
Numbers without * were called inactive; ? = inconclusive; . = no result shown. A selection: hits, their analogues and other compounds. The true share with any hit is near 3.4%.

SMILES	HSF-1 act	Vif imaging	esBAF inh	HSF1 inhib
COc1nc(Nc2cccc(C(F)(F)F)c2)nc(OC)n1	59*	0	30	22
O=C(C[C@@H]1C=C[C@@H](NC(=O)Cc2cccnc2)[C@H](CO)O1)Nc1ccccc1	.	.	6	.
Cc1ccc(S(=O)(=O)Nc2cccc3c2O[C@@H](CN(C)S(=O)(=O)c2ccccc2)[C@H](C)CN([C@@H](C)CO)C3=O)cc1	.	.	-2	.
O=C1/C(=C/c2ccc(O)cc2)COc2ccccc21	17	2	22	-1
COc1ccccc1C(=O)N/C(=C\c1cn(S(=O)(=O)N(C)C)c2ccccc12)C(=O)NCCN1CCOCC1	-83	-5	7	-80*
COc1ccc(OC(=O)c2c(C)nn(-c3ccccc3)c2C)cc1	45	5	71*	22
O=C(CCC1CCCN(C(=O)c2ccc3c(c2)OCO3)C1)NCc1ccc(F)c(F)c1 (stereo unspecified)	32	-1	.	18
COc1ccc(NC(=O)Nc2cccc3c2O[C@@H](CN(C)Cc2ccc(Cl)c(Cl)c2)[C@H](C)CN([C@@H](C)CO)C3=O)cc1	.	.	-1	.
CCOc1ccc(CN(C(=O)c2ccccn2)c2ccc(OC)c(Cl)c2)cc1	23	3	46*	15
C[C@@H]1CN([C@H](C)CO)C(=O)c2cccc(NS(=O)(=O)c3ccc(Cl)cc3)c2O[C@@H]1CN(C)S(=O)(=O)c1cccs1	.	.	0	.
O=Cc1ccccc1OCc1ccc2c(c1)OCO2	35	-5	70*	4
O=C(Nc1ccc(Br)cc1)N1CCc2ccccc2C1	?	-7	.	33
CNc1ccc(/C=C2\COc3ccccc3C2=O)cc1[N+](=O)[O-]	39	16	49*	30
COc1ccc(CN(C)C[C@H]2Oc3c(NS(=O)(=O)c4cn(C)cn4)cccc3C(=O)N([C@@H](C)CO)C[C@H]2C)cc1	.	.	0	.
O=C(N/N=C/c1ccc2c(c1)OCO2)c1ccc2c(c1)OCCO2	-60	29	.	-55*
COC(=O)c1ccc(N2CCN(CC(=O)c3ccc(C)cc3)CC2)c([N+](=O)[O-])c1	4	0	7	2
Cc1cc(C(=O)CSc2nc3ccccc3[nH]2)c(C)n1C	71*	-6	.	38
Cc1ccc2oc(-c3ccc(NC(=O)CC(C)C)cc3)nc2c1	44	-7	50*	12
CCOC(=O)NC(=S)Nc1ccc(OC)cc1	-3	6	7	1
CCOCCn1c(COc2ccc(C)cc2)nc2ccccc21	76*	-2	.	47
COc1ccc(NC(=O)c2cc3ccccc3o2)cc1	55*	0	58*	33
Cc1ccc(Cn2cc(S(=O)(=O)c3ccc(C(C)C)cc3)c(=O)c3cc4c(cc32)OCO4)cc1	64*	-1	.	45
COc1c(Cl)cc(Cl)cc1C(=O)Nc1ccc(C(=O)O)cc1	-3	-1	-2	2
C[C@@H]1CN([C@H](C)CO)S(=O)(=O)c2ccc(C3=CCCC3)cc2O[C@H]1CN(C)C(=O)C1CCCCC1	.	.	-1	.
COc1ccc(CN2C(=O)c3ccccc3C2=O)cc1C(=O)Nc1ccccc1N1CCOCC1	0	-4	.	7
SMILES	HSF-1 act	Vif imaging	esBAF inh	HSF1 inhib
O=C(CCCCn1c(=O)[nH]c2ccsc2c1=O)NCc1cccnc1	-68	2	.	-56*
CC(C)NC(=O)N[C@H]1C=C[C@@H](CC(=O)NCCN2CCCC2)O[C@H]1CO	.	.	-1	.
COc1ccc(-c2nc(-c3ccncc3)no2)cc1OC	15	?	63*	2
O=C(Nc1ccc(N2CCCCCC2)cc1)c1ccccc1Cl	60*	-23	31	29
CCc1ccc(C(=O)N/N=C(\C)c2ccncc2)s1	-79	6	.	-74*
O=C(O)c1ccccc1-c1ccc(/C=C2\SC(=O)N(c3ccccc3)C2=O)o1	3	-3	56*	0
C[C@@H]1CN([C@@H](C)CO)C(=O)c2cc(NC(=O)Nc3ccccc3)ccc2O[C@@H](C)CCCCO[C@@H]1CN(C)C	.	.	-2	.
C[C@@H]1CCCCO[C@@H](CN(C)C(=O)c2ccccc2)[C@H](C)CN([C@H](C)CO)C(=O)c2cc(NC(=O)CCCN(C)C)ccc2O1	.	.	1	.
Cc1cc(Cl)ccc1C(=O)C1CCCN(C(=O)c2cnsn2)C1 (stereo unspecified)	51*	-10	-9	16
CCOC(=O)CSc1cc(CS(C)(=O)=O)nc(-c2ccccn2)n1	-70	16	-3	-61*
O=C(NC(=O)c1ccccc1O)c1ccc(C(F)(F)F)cc1	91*	-11	.	62
CC(=O)c1ccc(NC(=O)CS(=O)(=O)c2cn(CC(=O)N3CCOCC3)c3ccccc23)cc1	9	-1	.	7
CC(=O)Nc1ccc(NC(=O)c2ccc(-c3ccccc3Cl)o2)cc1	.	.	43*	.
Cc1csc(NC(=O)c2nc3nc(C)cc(C)n3n2)n1	61*	1	-14	18
Cc1noc(C)c1S(=O)(=O)N(C)C[C@H]1Oc2ccc(NC(=O)Nc3ccc4c(c3)OCO4)cc2C(=O)N([C@@H](C)CO)C[C@H]1C	.	.	1	.
CC(=O)N1c2c(cc(Br)cc2S(=O)(=O)N2CCOCC2)CC1C (stereo unspecified)	4	63*	-2	5
COc1cccc(C(=O)Nc2ccc(NC(=O)C3CCCCC3C(=O)O)cc2)c1 (stereo unspecified)	-5	.	8	-1
O=C1/C(=C/c2ccccc2[N+](=O)[O-])COc2ccccc21	141*	7	56*	110
O=C(CN1CCOCC1)N[C@@H]1CC[C@H](CCn2cc(C3CC3)nn2)O[C@@H]1CO	.	.	-5	.
C=CCn1c(C)cc(C(=O)CSc2nnc(NCc3ccccc3)s2)c1C	.	-7	29	.
COc1ccc2nc(NC(=O)CSc3cn[nH]n3)sc2c1	49	-14	.	27
CNC[C@H]1Oc2ccc(NS(=O)(=O)c3cn(C)cn3)cc2CC(=O)N([C@@H](C)CO)C[C@H]1C	.	.	3	.
COCCNC(=O)C[C@H]1C=C[C@@H](NC(=O)NC2CCCCC2)[C@H](CO)O1	.	.	3	.
Cc1cccc(NC(=O)CCC(=O)N/N=C/c2ccco2)c1	-2	.	.	-3
O=[N+]([O-])c1ccc(Sc2nc3ccccc3o2)c([N+](=O)[O-])c1	230*	63	-37	194
SMILES	HSF-1 act	Vif imaging	esBAF inh	HSF1 inhib
COc1ccccc1NC(=O)C(=O)N/N=C(\C)CC(=O)Nc1ccccn1	6	0	-10	2
O=C(OCC(=O)c1c[nH]c2ccccc12)C1=COCCO1	28	.	64*	9
C[C@@H]1CCCCO[C@H](CN(C)C(=O)C2CCCCC2)[C@H](C)CN([C@H](C)CO)C(=O)c2cc(N(C)C)ccc2O1	.	.	3	.
COc1ccccc1NC(=O)N1C[C@H](O)COC[C@@H]2O[C@@H](CC(=O)NCCc3ccccc3)CC[C@H]21	.	.	-5	.
O=C(Nc1sc2c(c1C(=O)O)CCCCC2)c1ccccc1	-17	-2	.	4
Cc1noc(C)c1S(=O)(=O)N(C)C[C@H]1OCCCC[C@@H](C)Oc2ccc(NC(=O)C3CCCCC3)cc2C(=O)N([C@H](C)CO)C[C@H]1C	.	.	-6	.
